# Results as given in PubChem BioAssay (NCI).
# This is part of a sample that, as a whole, favours compounds with a hit. Of some 83,000 tested, about 20% had one in any assay.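 For each line, cells grew in 96-well plates with the test compound present at a single concentration for 48 hours.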 Activity calls are given as the source filed them.
# Test system: SW-620 colon
# Assay: NCI-60 one-dose screen, 48 h (100 = growth as untreated, 0 = no growth, -100 = all killed)
# Conditions: 10 µM unless noted
# Method: Growth inhibition of the SW-620 human tumor cell line is measured as a screen for anti-cancer activity. Cells are grown in 96 well plates and exposed to the test compound for 48 hours. Compounds are tested at a single concentration, which is 10^-5 M for most compounds. The reported endpoint is percent growth (GI% or GIPRCNT), where numbers from 0 - 100% represent growth inhibition, and numbers from -100% - 0 represent cell death. For example, a value of 40 represents 60% growth inhibition. A value of 0 means no net growth occurred over the course of the experiment. A value of -40 indicates 40% of cells at the beginning of the experiment died by the end of the experiment. A value of -100 means all cells are dead at the end of the experiment.
# NCI-60 Human Tumor Cell Lines Screen was performed using the standard one-dose NCI protocol, which is described in more detail at https://dtp.cancer.gov/discovery_development/nci-60/default.htm.
# Compounds with GIPRCNT values below 10 were considered active. Activity score was based on GIPRCNT using the following formula: […]
# Score is 0 for GIPRCNT values of 100 or above, 50 for GIPRCNT values of 0, and 100 for GIPRCNT values of -100.
row,Structure (SMILES),growth
1,COc1cnc2c(c1)C(=O)c1c-2n(CCCN2CCCC2)c(=O)c2cc(Cl)ccc12,-89.4% (active)
2,Clc1ccc(-c2nc(-c3cccs3)no2)cc1,91% (inactive)
3,CCCCSc1ncnc2c1ncn2C1CCCCO1 (stereo not given),107% (inactive)
4,O=C(c1ccccc1)C1OC1C(=O)c1ccccc1 (stereo not given),27.7% (inactive)
5,Cc1ccc([C@H]2c3[nH]c4ccccc4c3C[C@H]3C(=O)N(CCCCCCC(=O)NO)CC(=O)N23)cc1,36.5% (inactive)
6,N/C(=N\OC(=O)c1ccccc1)C(Cc1ccccc1)C(=O)NOC(=O)c1ccccc1 (stereo not given),65.3% (inactive)
7,COc1cc(/C=C/c2cc(/C=C/c3ccc(O)c(OC)c3)n(C(=O)Nc3ccc(F)c(Cl)c3)n2)ccc1O,2.03% (active)
8,C=CCOC(=O)C1=C(C)NC2=C(C(=O)CC(C)(C)C2)C1c1ccc(OC)cc1 (stereo not given),98.9% (inactive)
9,CN(C)c1ccc(/C=C\c2cccc[n+]2C)cc1,22.4% (inactive)
10,COc1cccc(N2CCN(c3ncnc4cc[nH]c34)CC2)c1,90.6% (inactive)
11,COc1ccccc1/C=C/C(=O)CCC(=O)O,107% (inactive)
12,O=[N+]([O-])c1ccc(SSc2ccc([N+](=O)[O-])cc2Cl)c(Cl)c1,97.6% (inactive)
13,COCc1nc(NS(=O)(=O)c2ccc(N)cc2)nc(C)c1Br,103% (inactive)
14,Clc1nnc2c3ccccc3ccn12,96.7% (inactive)
15,CN(C)N1C(=O)c2c(Cl)c(Cl)c(Cl)c(Cl)c2C1=O,108% (inactive)
16,C=C1C[C@@]2(C)C(CC[C@]3(C)C2CC=C2C4CC(C)(C)C[C@@H](OC(=O)/C(C)=C\C)[C@]4(C(=O)O)CC[C@]23C)C(C)(C)C1=O (stereo not given in full),-29.1% (active)
17,N/N=C(\C(=N\N)c1ccccc1)c1ccccc1,101% (inactive)
18,O=C(Nc1cccc(-n2ccc3c(NC(=O)c4ccccc4)nccc32)c1)c1ccc(N2CCOCC2)c(C(F)(F)F)c1,26.9% (inactive)
19,Brc1ccsc1Br,111% (inactive)
20,COc1ccc2[nH]cc(C3(c4c[nH]c5ccc(OC)cc45)C(=O)Nc4ccc(F)cc43)c2c1,25.9% (inactive)

row,Structure (SMILES),growth
1,CN1C(=O)N(C)C2C1NN=c1s/c(=C\c3ccc(Br)cc3)c(=O)n12 (stereo not given),20% (inactive)
2,C=C(COC(C)=O)[C@H]1CC/C(C)=C/CC/C(C)=C/CC[C@@]2(C)O[C@H]2C1,112% (inactive)
3,Clc1cc2nc(-c3ccccc3)c(-c3ccccc3)nc2cc1Cl,89.7% (inactive)
4,O/N=C/c1ccncc1,102% (inactive)
5,O=S1(=O)NCCN1CCNc1nccc(-c2c(-c3cccc(O)c3)nc3sccn23)n1,127% (inactive)
6,O=C(NNC(=O)c1cccc(Cl)c1)c1ccccc1,106% (inactive)
7,Cc1ccccc1Nc1n[nH]c(Cc2ccccc2)n1,102% (inactive)
8,CCN(CC)CCNC(=O)n1cc(-c2ccncc2)c(-c2cc(Cl)cc(OC)c2)n1,100% (inactive)
9,O=C(CCCCCCN1CC(=O)N2[C@@H](c3ccc(Cl)c(Cl)c3)c3[nH]c4ccccc4c3C[C@H]2C1=O)NO,33% (inactive)
10,CC1OC(n2c3ccccc3c3c4c(c5c6ccccc6[nH]c5c32)C(=O)N(CCN[C@H]2CCC[C@@H]2N)C4=O)CC(O)C1O (stereo not given in full),17.4% (inactive)
11,Cc1ccc(NC(=O)c2cc(NCc3cc(O)ccc3O)ccc2O)cc1,106% (inactive)
12,FC(F)(F)c1cc(-c2nnc3n2N=C(Cl)CS3)cc(C(F)(F)F)c1,89.7% (inactive)
13,O=C(CC(=O)c1cccc(Cl)c1)c1cccc(Cl)c1,30.7% (inactive)
14,CCOC(=O)N1C2CCC(C2)N1C(=O)OCC,105% (inactive)
15,Cc1ccc(C)c(NC(=O)c2sc3c(=O)[nH]cnc3c2C)c1,42.8% (inactive)
16,CC(C)[C@@]12C[C@@H](OC(=O)C3CO3)[C@@](C)(O1)[C@@H]1CC[C@@H](C)[C@H]1[C@@H]2OC(=O)/C=C/c1ccccc1 (stereo not given in full),98.3% (inactive)
17,CCc1c(C)c2ccc(O)c(-c3cc(-c4ccccc4)c(C#N)c(=O)[nH]3)c2oc1=O,105% (inactive)
18,Oc1ccccc1-c1nnc(COc2ccc(Cl)cc2Cl)o1,51.2% (inactive)
19,CC1=CCC2C1CC=C(C)C(CC[C@H]1[C@@](C)(O)CCC3OC(C)(C)[C@H](OC(=O)c4ccccc4)CC[C@@]31C)C2(C)C (stereo not given in full),80% (inactive)
20,Cc1ccc(Nc2cc(Cl)c([N+](=O)[O-])cc2[N+](=O)[O-])cc1,9.72% (active)
